Only some compounds are listed: those with a hit (about 7.3% of all), similar ones and a draw of the others.
Vaccinia Venus = qHTS for Stage-Specific Inhibitors of Vaccinia Orthopoxvirus: Venus Reporter Primary qHTS; Vaccinia virus Venus reporter expression, fluorescence; Potency, µM (doses to about 36.5 µM), most hits filed as inhibitors; hit rate 0.46% among 330,000; AID 720580, 2013; calls by dose curve; tested in A549 cells; also: nearly all actives have a fitted effect of over 30% in size
FMDV antiviral = High Throughput Screening for Foot and Mouth Disease Virus Antivirals; Potency, µM (series often up to 57.9 µM), actives largely listed as inhibitors; hit rate 1.2% among 410,000; FMDV antiviral cell-based qHTS; calls by dose curve; tested in HEK293T cells; also: read-out not given here; nearly all actives have a fitted effect of over 45% in size
HCMV inh = qHTS Assay for inhibitors of the human cytomegalovirus (HCMV) | hit rate 4.5% among 410,000 | HFF cells, HCMV-luciferase reporter, 72 h; stronger effect = lower value | AID 1259415, 2018 | activity change, negative = inhibition, % at 57.5 µM; in the data active = activity change below about -60%; inconclusive = no clear call, values can overlap the other calls; inactive = above about -39%
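Steps: HFFs plated, 16 h 37C; compounds added; HCMV-luciferase added to MOI 1 PFU/cell; 72 h 37C; OneGlo reagent, 5 min room temperature; luminescence read, normalized to controls.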
VACV mCherry inh = qHTS for Stage-Specific Inhibitors of Vaccinia Orthopoxvirus: mCherry Reporter Primary qHTS; Vaccinia virus mCherry reporter infection, fluorescence; Potency, µM (doses to about 36.5 µM), actives largely listed as inhibitors; hit rate 0.63% among 310,000; calls by dose curve; tested in A549 cells; also: nearly all actives have a fitted effect of over 35% in size
HCV inh = qHTS Assay for Inhibitors of Hepatitis C Virus (HCV); hit rate 3.4% among 340,000; Potency, µM (highest dose often 41.8 µM), most hits filed as inhibitors; Huh7.5.1 HCVcc-Cre infection, luciferase reporter, 44 h; active = well fitted inhibition curve with a large enough effect; inconclusive = small, poorly fitted or top-dose-only effect, or another doubt; inactive = no such curve, though single readings can be large or run the other way
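Cells seeded at 1,000/well and cultured 4 h, then compounds added followed by HCVcc-Cre virus (~0.5 moi). After 44 h further culture, luciferase substrate was added, plates held 15 min at room temperature, and luminescence read for 15 sec.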
Each line names hits and unclear results; the compound was inactive in the other large screens.

N#CCSc1nc(-c2ccccc2)cs1	Vaccinia Venus inconclusive, HCMV inh -63 (no result: VACV mCherry inh)
O=C1NC[C@@H](CCCCN2C[C@H](Cc3ccccc3)N(Cc3ccccc3)C(=O)C2=O)N(Cc2ccccc2)C1=O	HCMV inh inconclusive (no result: HCV inh)
Cc1oc(-c2ccccc2F)nc1CS(=O)(=O)CC(=O)N1CCN(c2ccc(Cl)cc2)CC1	Vaccinia Venus inconclusive, FMDV antiviral 16µM, HCMV inh -83, VACV mCherry inh inconclusive (no result: HCV inh)
Cc1ccccc1-n1c(SCc2cc(=O)n3ccccc3n2)nc2[nH]ncc2c1=O	VACV mCherry inh inconclusive
C[C@@H]1CCC(=O)N(CC[C@H](Oc2ccccc2)c2ccccc2)CC1	HCMV inh -64.5
CCCCc1c(-c2ccccc2OC)ncn1CCc1ccccc1Cl	FMDV antiviral 35µM, HCMV inh inconclusive (no result: HCV inh)
N#Cc1cccc(-c2nc(NCc3cccnc3)c3ccccc3n2)c1	none (no result: Vaccinia Venus, HCMV inh, VACV mCherry inh, HCV inh)
CC1=C(C(=O)Nc2ccc(Cl)cc2)C(c2ccccc2)n2ncc(C(=O)Nc3ccccc3)c2N1 (configuration not stated)	none (no result: HCV inh)
N#C/C(=C\c1cccc([N+](=O)[O-])c1)C(=O)NCc1cccnc1	FMDV antiviral inconclusive
CCN(C(=O)COC(=O)/C=C/c1c(C)nn(-c2ccccc2)c1C)c1c(N)n(Cc2ccccc2)c(=O)[nH]c1=O	none
CCOC(=O)c1ccc(N2N=C(C)/C(=C/C=C/c3ccco3)C2=O)cc1	none (no result: Vaccinia Venus, VACV mCherry inh)
CCOCCOC(=O)c1[nH]c2c(c1C)C(=O)CC(c1ccccc1)C2 (configuration not stated)	Vaccinia Venus inconclusive, HCMV inh -71, HCV inh inconclusive
O=C(c1ccccc1Cl)n1nc(-c2cccnc2)nc1NCc1ccc(F)cc1	none (no result: HCV inh)
O=C(c1cc(-c2ccc(Br)cc2)n[nH]1)N1CCN(S(=O)(=O)c2ccc(Br)cc2)CC1	Vaccinia Venus inconclusive, HCMV inh inconclusive (no result: HCV inh)
O=C(CSc1n[nH]c(-c2ccccc2Cl)n1)N1CCN(c2ccccc2F)CC1	none (no result: HCV inh)
CCOC(=O)c1[nH]c(C)c(C(=O)Nc2ccc3c(c2)OCCO3)c1C	HCMV inh -74, HCV inh inconclusive
Nc1ncnc(Sc2ncccn2)c1[N+](=O)[O-]	FMDV antiviral 32µM, HCV inh inconclusive (no result: Vaccinia Venus, VACV mCherry inh)
CCOc1c(OC(C)=O)ccc(/C=C/c2ccc3cccc(OC(C)=O)c3n2)c1[N+](=O)[O-]	HCV inh 8.9µM (no result: Vaccinia Venus, VACV mCherry inh)
CCC(CC)COC(=O)C1=C(C)NC(=O)NC1c1ccc2c(c1)OCO2 (configuration not stated)	FMDV antiviral inconclusive, HCV inh 10µM
COc1ccc(C2CC(c3ccc(F)cc3)=NN2c2ccccc2)cc1OC (configuration not stated)	HCV inh inconclusive
COCc1cc(C)nc(SCC(=O)Nc2cc3c(cc2C#N)OCO3)c1C#N	HCV inh 10µM
CN(CCc1ccccc1)C(=O)c1ccc(NC(=O)Cc2ccc(NC(=O)C3CCCN(C(=O)CCc4ccccc4)C3)cc2)cc1 (configuration not stated)	Vaccinia Venus inconclusive, FMDV antiviral inconclusive, HCMV inh -71, VACV mCherry inh inconclusive, HCV inh 0.56µM
COc1ccc(-c2cc3c(c4c2ccn4C)C2CCC3C2)cc1OC (configuration not stated)	HCMV inh -60 (no result: HCV inh)
CCn1c(CSCc2ccccc2)n[nH]c1=S	HCMV inh -73
COc1cc(C)c(Cl)cc1S(=O)(=O)NCc1ccncc1	none (no result: Vaccinia Venus, FMDV antiviral, HCMV inh, VACV mCherry inh)
Cc1cc(NC(=O)CSc2ccccc2)no1	Vaccinia Venus inconclusive, HCMV inh -102
COc1ccncc1-c1ccc(C2=CC(=O)CC(C)(C)C2=O)cc1	none (no result: HCV inh)
O=C(CCN1CCc2ccccc2C1)c1ccc2c(c1)OCCO2	HCV inh 10µM (no result: Vaccinia Venus, HCMV inh, VACV mCherry inh)
CN1CCN(c2ccc(-c3ccc4ccccc4n3)cc2)CC1	FMDV antiviral 1.8µM, HCMV inh -92, HCV inh 16µM
COc1c(C=O)c(=O)[nH]c2c(OC)cccc12	none (no result: Vaccinia Venus, HCMV inh, VACV mCherry inh, HCV inh)
CCC(=O)Nc1ccccc1C(=O)NC1CCCCC1	HCMV inh -109.7
COc1ccccc1N1CCN(C2CCN(S(=O)(=O)c3ccc(C)cc3)CC2)CC1	Vaccinia Venus inconclusive
CCN(CC)S(=O)(=O)c1ccc(-c2nnc(SCC(=O)N3CCOCC3)o2)cc1	Vaccinia Venus 3.5µM, VACV mCherry inh 2.5µM (no result: FMDV antiviral)
C/C(=N\NC(=O)c1c(C)nc2ccccn12)c1cccc([N+](=O)[O-])c1	none
Cc1cc2nc(/N=C(\N)NC(=O)N3c4ccccc4Sc4ccccc43)nc(C)c2cc1C	VACV mCherry inh inconclusive, HCV inh inconclusive
CCCCn1nc(NC(=O)c2cccs2)c2cc3cc(OC)ccc3nc21	HCV inh 10µM (no result: VACV mCherry inh)
Cc1ccccc1C(=O)c1cccn1CC(=O)NCCN1CCN(c2cccc(C)c2C)CC1	FMDV antiviral inconclusive, HCV inh 11.2µM (no result: Vaccinia Venus, VACV mCherry inh)
CC1=Nc2ccccc2/C1=C/c1c(O)n(C)c(=O)[nH]c1=O	FMDV antiviral 32µM
COc1cccc(/C=C2\SC(=O)N(CCC(=O)N3CCC(C(=O)O)CC3)C2=O)c1	none (no result: Vaccinia Venus, VACV mCherry inh)
CCn1nc(NC(=O)c2ccco2)c2cc3cc(C)ccc3nc21	VACV mCherry inh inconclusive, HCV inh inconclusive
CCN1C(=O)c2ccc(C(=O)Nc3cccc(C(=O)O)c3)cc2C1=O	FMDV antiviral 14.1µM
Oc1c(C(Nc2ccccn2)c2ccccc2)ccc2cccnc12 (configuration not stated)	Vaccinia Venus inconclusive, VACV mCherry inh 11.2µM (no result: FMDV antiviral, HCMV inh, HCV inh)
CN(C(=O)COC(=O)c1ccc2c(c1)OCCO2)c1ccccc1	HCMV inh -69
COc1ccc(C(=O)NN(C)c2nc(C(F)(F)F)nc3ccccc23)cc1	Vaccinia Venus inconclusive, HCMV inh -98.6
CCc1ccccc1Nc1cc(C(=O)NC2CCC(C)CC2)c2ccccc2n1 (configuration not stated)	HCMV inh -82.3 (no result: HCV inh)
COc1ccccc1/C=C1\SC(=S)N(CCC(=O)N2CCCCC2CCO)C1=O (configuration not stated)	HCMV inh -76.5, HCV inh inconclusive
